AC50 and outcome data for eight molecules are collected here from PubChem BioAssay (EPA / NIEHS).

A short description of assay [1]: NVS_IC_rCaBTZCHL: NovaScreen (NVS) Ion Channel Assay for Calcium Channel, Type L, Benzothiazepine Site (CaBTZCHL) (AID 2283337). An outline of the steps: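 Rat cortical membrane preparation, cell-free. Radioligand displaced by test chemical; 1.5 h incubation; filtration, scintillation count. DMSO = negative control/baseline. Primary: duplicate, 25 uM; secondary: concentration series.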

Assay [2] has as its target rat Glutamate, MK-801 Agonist Site (GluNMDA_MK801), Grin1 (gene 24408) (UniProt P35439). Nature of the assay: NVS_LGIC_rGluNMDA_MK801_Agonist: NovaScreen (NVS) Ligand-Gated Ion Channel Assay for rat Glutamate, MK-801 Agonist Site (GluNMDA_MK801) (AID 2283340). An outline of the steps:
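Rat forebrain membrane preparation; MK-801-site radioligand binding read by filtration and scintillation after 1.5 h. Single-point 25 uM duplicate screen, followed by singleton concentration series to 50 uM max; DMSO baseline.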

In assay [3] the test system is guinea pig Histamine Receptor (H2), gene 100729734. The assay can be described thus: NVS_GPCR_gH2: NovaScreen (NVS) G Protein-Coupled Receptor Assay for guinea pig Histamine Receptor (H2) (AID 2283342). The gist of the method:
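Guinea pig striatal membrane preparation with specific radioligand; bound counts measured by filtration and scintillation 1 h post-dosing, DMSO as baseline. Chemicals passing a 25 uM duplicate screen were titrated to a 50 uM maximum.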

Assay [4] concerns the target bovine Estrogen Receptor (ER), ESR1 (gene 407238) (UniProt P49884). The assay can be described thus: NVS_NR_bER: NovaScreen (NVS) Nuclear Receptor Binding Assay for bovine Estrogen Receptor (ER) (AID 2283345).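 Also: actives lower the bound radioligand count which means they displace the ER ligand.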 The gist of the method:
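Displacement of a radioligand from estrogen receptor in bovine uterine membrane preparations; scintillation signal taken at 18 hours, DMSO as baseline. Single-concentration duplicates (25 uM) preceded concentration-response follow-up of actives.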

The target of assay [5] is Estrogen receptor (Homo sapiens) (UniProt P03372). The assay can be described thus: OT_ER_ERaERa_1440: Odyssey Thera (OT) 24-hour HEK293T Protein-Complementation Assay for Estrogen Receptor-alpha/-alpha Homodimer (AID 2283349).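 Also: hits raise fluorescence above DMSO for agonists and antagonists alike.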 An outline of the steps:
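Cells (HEK293T) carrying the fragment-tagged ERα LBD (aa 310-547) pair are treated with chemical for 24 hours. Nuclear and/or cytoplasmic fluorescence is then quantified on a laser scanning cytometer. Activity is scored as signal gain against DMSO.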

Assay [6] has the same target. The assay can be described thus: OT_ER_ERaERa_0480: Odyssey Thera (OT) 8-hour HEK293T Protein-Complementation Assay for Estrogen Receptor-alpha/-alpha Homodimer (AID 2283351).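 Also: rise in fluorescence from reassembled reporter fragments on ERα LBD homodimer in nucleus or whole cell.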 An outline of the steps:
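Read-out: fluorescence intensity rise relative to DMSO, nuclear for agonists, nuclear plus cytoplasmic for antagonists. Construct is the ERα LBD (aa 310-547) homodimer fragment-complementation pair, stably expressed in HEK293T; exposure 8 h.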

Assay [7] concerns the target Androgen Receptor/SRC-1 Co-activator, AR (gene 367) (UniProt P10275). The assay can be described thus: OT_AR_ARSRC1_0960: Odyssey Thera (OT) 16-hour HEK293T Protein-Complementation Assay for Androgen Receptor/SRC-1 Co-activator (AID 2283353).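 Also: actives raise the signal above DMSO so potency reflects increased AR and SRC-1 complex.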 The gist of the method:
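Readout: 488 nm nuclear-to-cytoplasmic fluorescence ratio from imaging of at least 400 cells per image, 16 h post-dose. Reporter is Venus YFP complementation between AR and SRC-1 fusions, stably expressed in HEK293T; activity scored upward relative to DMSO.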

Assay [8] has as its target Estrogen receptor (Homo sapiens) + Estrogen receptor beta (Homo sapiens) (UniProt P03372+Q92731). The assay can be described thus: OT_ER_ERaERb_1440: Odyssey Thera (OT) 24-hour HEK293T Protein-Complementation Assay for Estrogen Receptor-alpha/-beta Homodimer (AID 2283356).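 Also: heteromer of ER alpha and ER beta binding domains; hits raise reporter fluorescence and both agonists and antagonists give an increase.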 The gist of the method:
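Readout: mean fluorescence intensity in nucleus (agonists) or nucleus plus cytoplasm (antagonists), read by laser scanning cytometer after 24 h compound exposure of HEK293T cells carrying ERα/ERβ LBD fragment-complementation constructs; DMSO baseline.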

The target of assay [9] is Estrogen receptor beta (Homo sapiens) (UniProt Q92731). Nature of the assay: OT_ER_ERbERb_0480: Odyssey Thera (OT) 8-hour HEK293T Protein-Complementation Assay for Estrogen Receptor-beta/-beta Homodimer (AID 2283357).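 Also: active means signal gain over DMSO baseline.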 The gist of the method:
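Homodimerization of ER-beta LBD measured by protein-fragment complementation in HEK293T; 8 h dosing; fixed, Draq5 counterstain; fluorescence intensity gain over DMSO baseline, positive fitting direction; laser scanning cytometry.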

Assay [10] deals with rat Peripheral-type Benzodiazepine Receptor (PBR), Tspo (gene 24230) (UniProt P16257). The assay can be described thus: NVS_MP_rPBR: NovaScreen (NVS) Membrane Protein Assay for rat Peripheral-type Benzodiazepine Receptor (PBR) (AID 2283335). An outline of the steps:
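Single-concentration duplicate screening at 25 uM preceded concentration-series retesting of actives. Binding of a specific radioligand to rat kidney membrane PBR was read by filtration radiodetection after 1 h, with plate-wise positive and negative controls.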

The target in assay [11] is human Constitutive Androstane Receptor (CAR), NR1I3 (gene 9970) (UniProt Q14994). Nature of the assay: NVS_NR_hCAR_Antagonist: NovaScreen (NVS) Nuclear Receptor Binding Assay for human Constitutive Androstane Receptor Antagonism (CAR) (AID 2283344). The gist of the method:
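Single 25 uM duplicate primary screen, with concentration-series follow-up on actives. Cell-free binding format run in antagonist mode, TR-FRET signal taken 1 h post-dose; activity is signal loss relative to DMSO.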

The target in assay [12] is chimpanzee Androgen Receptor (AR), AR (gene 747460) (UniProt O97775). Nature of the assay: NVS_NR_cAR: NovaScreen (NVS) Nuclear Receptor Binding Assay for chimpanzee Androgen Receptor (AR) (AID 2283346).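 Also: radioligand displacement from AR measured by scintillation counting in a cell-free assay.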 The gist of the method:
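Radioligand binding to chimpanzee AR expressed in Sf9/Sf21 cells, cell-free, measured 72 h after dosing by lysate-based scintillation counting. Loss of signal vs DMSO; initial duplicate screen at 25 uM, actives retested in concentration series.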

Assay [13] has as its target Estrogen receptor (Homo sapiens) (UniProt P03372). Nature of the assay: NVS_NR_hER: NovaScreen (NVS) Nuclear Receptor Binding Assay for human Estrogen Receptor (ER) (AID 2283348). An outline of the steps: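 MCF7-derived receptor extract, radiolabelled ligand, competitive displacement. Read: scintillation counts at 18 h. DMSO = negative control/baseline. Primary 25 uM duplicate; follow-up concentration–response.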

A further assay relates to NCBI gene 100848466. Nature of the assay: NVS_NR_bPR: NovaScreen (NVS) Nuclear Receptor Binding Assay for bovine Progextron Receptor (PR) (AID 2283343).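 Also: actives lower bound radioligand signal below DMSO meaning displacement of the label.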 An outline of the steps: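 Scintillation counts of bound radioligand were read 18 hours after chemical addition to membranes extracted from bovine uterus. Displacement was scored as loss of signal relative to DMSO controls. Screening began at 25 uM in duplicate.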

Assay [14] deals with rat Mineralocorticoid Receptor (MR), Nr3c2 (gene 25672) (UniProt P22199). Nature of the assay: NVS_NR_rMR: NovaScreen (NVS) Nuclear Receptor Binding Assay for rat Mineralocorticoid Receptor (MR) (AID 2283355). An outline of the steps: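 Radioligand displacement, scintillation readout; tissue source adrenalectomized rat brain supernatant. Read 24 h post-dose. Screened in duplicate at 25 uM, DMSO negative control, controls on every plate; actives re-run in concentration series.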

In assay [15] the target is bovine Gamma-Aminobutyric Acid Type A Receptor Agonist (GABAR Agonist), GABRA1 (gene 780973) (UniProt P08219). Nature of the assay: NVS_LGIC_bGABAR_Agonist: NovaScreen (NVS) Ligand-Gated Ion Channel Assay for bovine Gamma-Aminobutyric Acid Type A Receptor Agonist (GABAR Agonist) (AID 2283338). The gist of the method:
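Radioligand binding to bovine cerebellar membranes in agonist format, read by filter-based scintillation counting after 1 h. Primary screen in duplicate at 25 uM, with actives followed in concentration series. Gain of signal versus DMSO.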

For assay [16], the target named is rat Glycine Receptor, Strychnine-sensitive (GlyRStrySens), Glra1 (gene 25674) (UniProt P07727). The assay can be described thus: NVS_LGIC_rGlyRStrySens: NovaScreen (NVS) Ligand-Gated Ion Channel Assay for rat Glycine Receptor, Strychnine-sensitive (GlyRStrySens) (AID 2283341). The gist of the method: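 Radioligand displacement on rat spinal cord membranes, 1 hr, filter scintillation read-out. Single-concentration duplicate screen at 25 uM; chemicals meeting threshold (e.g., 30% inhibition) rerun in concentration-response up to 50 uM. Loss of binding fitted versus DMSO.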

Assay [17] addresses Bile acid receptor (Homo sapiens) (UniProt Q96RI1). The assay can be described thus: NVS_NR_hFXR_Antagonist: NovaScreen (NVS) Nuclear Receptor Binding Assay for human Farnesoid X Receptor Antagonism (FXR) (AID 2283350). An outline of the steps: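 Antagonist-format time-resolved FRET binding assay with extracted human receptor protein, read 1 hour after compound addition. Compounds first screened at 25 uM in duplicate, then actives tested in concentration series, with loss of signal relative to DMSO.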

Assay [18] addresses Retinoic acid receptor alpha (Homo sapiens) (UniProt P10276). The assay can be described thus: NVS_NR_hRAR_Antagonist: NovaScreen (NVS) Nuclear Receptor Binding Assay for human Retinoic Acid Alpha Receptor Antagonism (RAR) (AID 2283358). An outline of the steps: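 Read-out: time-resolved FRET binding signal, 2 h post-dose, cell-free extracted protein. Antagonism scored as signal loss versus DMSO negative control. Primary single-concentration screen at 25 uM in duplicate; concentration series for actives.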

Inconclusive results are not listed. Active and inactive are the calls of the source. The calls were made as follows: active = hit-call score of the fitted dose curve at least 0.9, where 1 is the maximum; inconclusive = response in the unintended direction; inactive = score below 0.9.

Chain of Estrogen receptor beta (Homo sapiens) (Q92731 whole entry, looked up, the tested form may be a part): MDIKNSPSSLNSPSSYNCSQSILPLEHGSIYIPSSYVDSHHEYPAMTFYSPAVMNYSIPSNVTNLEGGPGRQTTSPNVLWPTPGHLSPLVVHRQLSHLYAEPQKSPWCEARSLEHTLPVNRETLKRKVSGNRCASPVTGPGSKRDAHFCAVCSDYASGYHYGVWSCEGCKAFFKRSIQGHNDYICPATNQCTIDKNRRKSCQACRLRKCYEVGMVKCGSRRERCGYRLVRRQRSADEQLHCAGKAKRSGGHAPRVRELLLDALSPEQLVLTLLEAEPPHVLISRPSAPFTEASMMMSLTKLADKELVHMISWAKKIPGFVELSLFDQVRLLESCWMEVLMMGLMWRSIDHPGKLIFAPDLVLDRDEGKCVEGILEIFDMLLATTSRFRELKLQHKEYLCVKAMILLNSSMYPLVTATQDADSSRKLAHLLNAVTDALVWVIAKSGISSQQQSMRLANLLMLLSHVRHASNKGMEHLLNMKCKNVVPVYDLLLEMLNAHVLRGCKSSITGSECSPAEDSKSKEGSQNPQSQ
Chain of Retinoic acid receptor alpha (Homo sapiens) (P10276 whole entry, looked up): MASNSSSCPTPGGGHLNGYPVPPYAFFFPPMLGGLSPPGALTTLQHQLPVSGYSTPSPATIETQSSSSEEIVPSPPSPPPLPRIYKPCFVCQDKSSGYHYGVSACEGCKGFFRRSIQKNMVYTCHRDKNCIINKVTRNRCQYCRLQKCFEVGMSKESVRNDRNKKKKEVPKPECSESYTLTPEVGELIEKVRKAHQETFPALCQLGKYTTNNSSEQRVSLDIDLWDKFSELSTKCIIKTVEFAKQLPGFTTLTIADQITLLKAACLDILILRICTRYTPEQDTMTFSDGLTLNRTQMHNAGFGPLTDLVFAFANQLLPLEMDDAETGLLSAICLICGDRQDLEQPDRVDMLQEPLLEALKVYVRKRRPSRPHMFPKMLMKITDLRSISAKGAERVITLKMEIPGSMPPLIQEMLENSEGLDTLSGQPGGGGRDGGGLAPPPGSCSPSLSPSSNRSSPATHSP
Chain of Estrogen receptor (Homo sapiens) + Estrogen receptor beta (Homo sapiens) (P03372 whole entry, looked up, the tested form may be a part): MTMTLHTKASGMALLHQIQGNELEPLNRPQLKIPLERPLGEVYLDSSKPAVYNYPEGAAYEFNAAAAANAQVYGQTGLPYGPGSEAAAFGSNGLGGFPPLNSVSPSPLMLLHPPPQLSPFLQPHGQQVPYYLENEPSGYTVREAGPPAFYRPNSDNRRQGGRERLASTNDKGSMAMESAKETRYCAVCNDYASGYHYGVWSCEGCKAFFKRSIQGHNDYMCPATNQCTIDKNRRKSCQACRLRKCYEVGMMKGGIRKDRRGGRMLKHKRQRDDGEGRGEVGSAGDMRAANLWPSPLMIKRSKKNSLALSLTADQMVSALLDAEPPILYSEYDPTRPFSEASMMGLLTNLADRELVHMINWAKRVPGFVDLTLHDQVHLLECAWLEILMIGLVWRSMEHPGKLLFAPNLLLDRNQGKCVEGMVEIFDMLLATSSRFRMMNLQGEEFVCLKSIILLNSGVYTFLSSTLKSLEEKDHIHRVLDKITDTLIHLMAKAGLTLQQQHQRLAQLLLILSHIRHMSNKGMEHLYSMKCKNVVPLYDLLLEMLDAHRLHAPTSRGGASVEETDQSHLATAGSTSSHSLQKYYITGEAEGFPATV
Chain of Estrogen receptor (Homo sapiens) + Estrogen receptor beta (Homo sapiens) (Q92731 whole entry, looked up, the tested form may be a part): as the sequence (Q92731 whole entry, looked up, the tested form may be a part) above
Chain of Estrogen receptor (Homo sapiens) (P03372 whole entry, looked up, the tested form may be a part): as the sequence (P03372 whole entry, looked up, the tested form may be a part) above
Chain of Androgen Receptor/SRC-1 Co-activator, AR (gene 367) (P10275 whole entry, looked up, the tested form may be a part): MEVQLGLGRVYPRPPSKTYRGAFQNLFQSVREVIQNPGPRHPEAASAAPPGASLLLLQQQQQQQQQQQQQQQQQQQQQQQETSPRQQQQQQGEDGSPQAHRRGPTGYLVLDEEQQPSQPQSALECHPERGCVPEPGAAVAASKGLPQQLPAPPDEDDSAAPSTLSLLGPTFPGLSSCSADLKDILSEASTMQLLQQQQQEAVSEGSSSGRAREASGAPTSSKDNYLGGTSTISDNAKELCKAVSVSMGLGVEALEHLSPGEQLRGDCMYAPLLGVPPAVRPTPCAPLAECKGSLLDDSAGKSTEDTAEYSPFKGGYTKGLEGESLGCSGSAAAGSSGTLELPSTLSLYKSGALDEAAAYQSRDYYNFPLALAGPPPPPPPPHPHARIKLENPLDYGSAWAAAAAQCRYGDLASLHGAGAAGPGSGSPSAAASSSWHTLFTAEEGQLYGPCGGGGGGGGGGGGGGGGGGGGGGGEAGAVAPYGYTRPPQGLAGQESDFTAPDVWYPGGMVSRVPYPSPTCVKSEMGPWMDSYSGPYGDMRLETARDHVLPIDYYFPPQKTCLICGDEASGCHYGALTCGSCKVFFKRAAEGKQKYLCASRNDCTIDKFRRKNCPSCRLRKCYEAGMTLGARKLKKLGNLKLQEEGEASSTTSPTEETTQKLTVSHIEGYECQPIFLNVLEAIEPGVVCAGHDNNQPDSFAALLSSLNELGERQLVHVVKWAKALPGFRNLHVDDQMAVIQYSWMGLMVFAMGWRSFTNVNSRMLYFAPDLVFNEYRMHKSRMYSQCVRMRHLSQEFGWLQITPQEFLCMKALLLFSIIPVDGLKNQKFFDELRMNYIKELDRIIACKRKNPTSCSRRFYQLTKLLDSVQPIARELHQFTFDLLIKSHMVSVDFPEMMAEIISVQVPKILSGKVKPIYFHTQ
Chain of bovine Estrogen Receptor (ER), ESR1 (gene 407238) (P49884 whole entry, looked up): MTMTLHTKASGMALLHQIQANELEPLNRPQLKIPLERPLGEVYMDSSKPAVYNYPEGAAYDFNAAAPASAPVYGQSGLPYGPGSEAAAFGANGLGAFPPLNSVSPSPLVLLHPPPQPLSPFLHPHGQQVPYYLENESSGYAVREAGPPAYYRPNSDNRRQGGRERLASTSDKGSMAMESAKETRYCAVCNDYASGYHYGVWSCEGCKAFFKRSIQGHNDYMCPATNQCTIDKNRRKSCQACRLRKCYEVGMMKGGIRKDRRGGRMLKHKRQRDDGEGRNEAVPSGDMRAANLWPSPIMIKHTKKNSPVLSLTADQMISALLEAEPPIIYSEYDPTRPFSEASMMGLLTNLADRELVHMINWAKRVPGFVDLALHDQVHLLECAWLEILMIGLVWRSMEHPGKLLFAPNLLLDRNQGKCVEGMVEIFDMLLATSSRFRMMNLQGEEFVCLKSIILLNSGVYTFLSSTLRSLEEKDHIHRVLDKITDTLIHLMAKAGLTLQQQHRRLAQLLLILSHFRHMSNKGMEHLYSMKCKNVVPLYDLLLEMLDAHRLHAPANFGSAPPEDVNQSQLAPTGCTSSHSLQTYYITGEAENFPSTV
Chain of bovine Gamma-Aminobutyric Acid Type A Receptor Agonist (GABAR Agonist), GABRA1 (gene 780973) (P08219 whole entry, looked up): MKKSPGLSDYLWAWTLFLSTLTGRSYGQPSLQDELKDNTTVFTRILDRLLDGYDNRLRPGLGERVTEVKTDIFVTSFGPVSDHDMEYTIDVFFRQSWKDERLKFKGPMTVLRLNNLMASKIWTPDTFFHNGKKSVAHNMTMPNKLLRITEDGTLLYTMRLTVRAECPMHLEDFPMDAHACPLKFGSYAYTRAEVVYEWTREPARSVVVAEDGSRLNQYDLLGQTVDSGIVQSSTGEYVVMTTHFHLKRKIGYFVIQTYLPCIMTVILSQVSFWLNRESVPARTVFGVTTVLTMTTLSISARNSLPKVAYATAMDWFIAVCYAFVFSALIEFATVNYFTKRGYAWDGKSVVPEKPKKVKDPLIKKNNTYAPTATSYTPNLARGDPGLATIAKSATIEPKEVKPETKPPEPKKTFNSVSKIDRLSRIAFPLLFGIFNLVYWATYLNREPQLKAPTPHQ
Chain of rat Peripheral-type Benzodiazepine Receptor (PBR), Tspo (gene 24230) (P16257 whole entry, looked up): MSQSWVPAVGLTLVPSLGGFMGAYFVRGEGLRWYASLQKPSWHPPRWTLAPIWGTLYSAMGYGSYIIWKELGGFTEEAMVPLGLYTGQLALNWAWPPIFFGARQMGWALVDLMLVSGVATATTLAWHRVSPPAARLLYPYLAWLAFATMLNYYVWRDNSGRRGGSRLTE

The term AC50 denotes the concentration at which the activity in the assay is half-maximal. As to `COc1cc(C(=O)NC2CCN(C)CC2)ccc1Nc1ncc2c(n1)N(C1CCCC1)CC(F)(F)C(=O)N2C`, the AC50 in [1] is 10.8 µM (active); in assay [2], 15.9 µM (active); in assay [3], 4.77 µM (active); in assay [5], 2.24 µM (active); in [7], 25.9 µM (active); in assay [8], 11 µM (active). Moreover, the result in assay [4], in assay [6] and in assay [9] was inactive.
As to `Cc1oc2c(NC(=O)c3c(Cl)cccc3Cl)cccc2c1C(C)(C)O`, the values for the AC50 in [10], in assay [11] and in assay [13] were 2.5 µM (active), 34.6 µM (active) and 13.6 µM (active), respectively. Moreover, the result in assay [12], in [5] and in assay [6] was inactive.
In the case of `C[C@]12CC[C@@H]3c4ccc(O)cc4CC[C@H]3[C@@H]1CC[C@H]2O`, the AC50 was 98.8 nM (active) in the assay on NCBI gene 100848466 and 135 nM (active) in assay [14].
With `Cc1occc1C(=O)Nc1ccc(C(=O)N2CCC(F)(F)/C(=C\C(=O)N3CCC(N4CCCCC4)CC3)c3ccccc32)cc1`, the AC50 in assay [1] was 5.12 µM (active); in [6], 27.7 µM (active); in [7], 32.3 µM (active); in assay [8], 33.5 µM (active). Moreover, the molecule was classed as inactive in assay [3], in [5] and in assay [9].
As to `CCOC(=O)O[C@H](C)OC(=O)c1ccc2c(c1)cc(C(=O)NC1CCN(C(C)C)CC1)n2Cc1cc(-c2ccc(Cl)s2)on1`, the AC50 was 9.12 µM (active) in assay [1], 11.8 µM (active) in assay [15], 13.3 µM (active) in assay [3] and 17.8 µM (active) in [12]. The molecule was classed as inactive in assay [13], in assay [5], in assay [6], in [8] and in assay [9].
Regarding `c1ccc(C[n+]2cccc3ccccc32)cc1`, the result in assay [2], in [4], in [5], in assay [6], in assay [8] and in [9] was inactive. Besides, the AC50 in assay [3] was 25 µM (active).
In the case of `O=C(O)Cc1cc(I)c(Oc2ccc(O)c(I)c2)c(I)c1`, the molecule was classed as inactive in assay [16], in assay [14], in [9] and in assay [18]. For the same molecule, the AC50 in assay [17] was 40.3 µM (active).
Consider `O=C1O[C@H]([C@@H](O)CO)C(O)=C1O`, for which the molecule was called inactive in assay [15] and in assay [9].
